Reference: PubChem BioAssay (NCI)
About 79,000 compounds went through this panel and 15% of them were active in at least one assay; those are over-represented in the sample as a whole. Values without a mark were called inactive. Calls of active or inactive are those of the source. No stated cut-off is given here; in the data, active means growth inhibition above about 70%; inactive means the rest.

Columns and labels:
[1] = NCI Yeast Anticancer Drug Screen. Data for the rad50 strain (AID 155);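 further: 0% = growth of vehicle-only cultures of the same strain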; settings: S. cerevisiae rad50 strain growth inhibition, stronger effect = higher value
Summary of the method: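 Growth of the mutant yeast was measured after compound exposure and referenced to vehicle-treated cultures.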

[2] = NCI Yeast Anticancer Drug Screen. Data for the mec2-1 strain (AID 157); settings: S. cerevisiae mec2-1 strain, stronger effect = higher value
Summary of the method: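 Test agents were screened against the mec2-1 yeast strain, with defined DNA repair or cell cycle alteration. Growth was scored as inhibition against vehicle-only controls.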

[3] = NCI Yeast Anticancer Drug Screen. Data for the sgs1 mgt1 strain (AID 161);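 further: 0% = growth of cultures given vehicle only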; settings: S. cerevisiae sgs1 mgt1 strain, stronger effect = higher value
Summary of the method: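 Inhibition of yeast growth, normalised to vehicle-treated controls, is reported for a strain bearing genetic alterations in DNA damage repair.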

[4] = NCI Yeast Anticancer Drug Screen. Data for the cln2 rad14 strain (AID 165);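 further: 0% = growth equal to vehicle treated cultures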; settings: S. cerevisiae cln2 rad14 strain, stronger effect = higher value
Summary of the method: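 Growth of compound-exposed yeast (cln2 rad14 genotype) measured and expressed as inhibition relative to vehicle.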

[5] = NCI Yeast Anticancer Drug Screen. Data for the bub3 strain (AID 167); settings: S. cerevisiae bub3 mutant strain, stronger effect = higher value
Summary of the method: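 Whole-cell yeast assay. The mutant strain was incubated with compounds, and growth inhibition was determined by comparison with vehicle-treated cells.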

[6] = NCI Yeast Anticancer Drug Screen. Data for the mlh1 rad18 strain (AID 175); settings: S. cerevisiae mlh1 rad18 strain growth inhibition, stronger effect = higher value
Summary of the method: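 In this whole-cell yeast screen, a strain with altered DNA damage repair is challenged with compound, and its growth is measured against matched vehicle-treated controls.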

[7] = at 5.0 µM (retest, dose inferred, filed as 0.5)
[8] = at 50.0 µM (retest, dose inferred, filed as 5.0)

Structure (SMILES) | growth inhibition [1, 7] | growth inhibition [1, 8] | growth inhibition ([1]; at 50.0 µM) | growth inhibition [2, 7] | growth inhibition [2, 8] | growth inhibition ([2]; at 50.0 µM) | growth inhibition [3, 7] | growth inhibition [3, 8] | growth inhibition ([3]; at 50.0 µM) | growth inhibition [4, 7] | growth inhibition [4, 8] | growth inhibition ([4]; at 50.0 µM) | growth inhibition [5, 7] | growth inhibition [5, 8] | growth inhibition ([5]; at 50.0 µM) | growth inhibition [6, 7] | growth inhibition [6, 8] | growth inhibition ([6]; at 50.0 µM)
C/C=C(\C)C(=O)OC1CC(C)(C)CC2C3=CCC4C5(C)CCC(=O)C(C)(C)C5CCC4(C)C3(C)CCC12C(=O)O (configuration not stated) (tested in a mixture with another compound) | 1% | 78% (active) | 86% (active) | -9% | 70% (active) | 84.7% (active) | 5% | 77% (active) | 89.2% (active) | 38% | 88% (active) | 87.9% (active) | 1% | 82% (active) | 86% (active) | 26% | 82% (active) | 84.3% (active)
[Cl][Sn]([Cl])([c]1ccccc1)[c]1ccccc1.c1ccc2nc(-c3ccc4ccccc4n3)ccc2c1 | 16% | 97% (active) | 84% (active) | 16% | 98% (active) | 96% (active) | 32% | 97% (active) | 75.3% (active) | 6% | 96% (active) | 45.1% | 5% | 96% (active) | 59.6% | 23% | 96% (active) | 93.2% (active)
NC1=NC(=O)N2CC12 (configuration not stated) | 30% | 36% | 48.5% | 13% | 7% | -9.3% | 25% | 16% | 8.2% | 20% | 15% | 11.4% | 21% | 18% | 7% | 29% | 52% | 6.4%
O=[As](O)(O)CCc1ccccc1 | -148% | -168% | 2.3% | -50% | -54% | 3.75% | -67% | -56% | 8.35% | -58% | -65% | 17.4% | -67% | -78% | -5.95% | -146% | -115% | 5.7%
CCOC(=O)C1C(O)=C(P(=O)(C2=C(O)C(C(=O)OCC)C(c3ccc(OC(C)=O)cc3)C(C(=O)O)C2=O)N(CCCl)CCCl)C(=O)C(C(=O)O)C1c1ccc(OC(C)=O)cc1 (configuration not stated) | 16% | 86% (active) | 45.6% | 1% | 85% (active) | 71.8% (active) | 11% | 95% (active) | 52% | -5% | 73% (active) | 66.2% | -4% | 90% (active) | 54.4% | 20% | 92% (active) | 61.2%
CC(=O)c1ccccc1O.CO.CO.[Cl][Ta][Cl] | 1% | 1% | -13% | 15% | -7% | -5.75% | -14% | 0% | -9.65% | -7% | -6% | 33.9% | -1% | -5% | 3.45% | -6% | 1% | -10.2%
CN(CCCl)c1ccc(/C=C/C2=[N+](C)c3ccccc3C2(C)C)cc1 | -6% | 98% (active) | 99.5% (active) | -3% | 98% (active) | 99.5% (active) | -6% | 98% (active) | 99.7% (active) | -2% | 98% (active) | 98.4% (active) | -3% | 99% (active) | 99.2% (active) | 9% | 98% (active) | 98.7% (active)
CCCCCCCCCCCCCCCCCC[N+](C)(C)C (tested in a mixture with another compound) | 99% (active) | 99% (active) | 2.1% | 98% (active) | 99% (active) | 13.1% | 99% (active) | 99% (active) | 73.5% (active) | 78% (active) | 98% (active) | 13.2% | 99% (active) | 97% (active) | -1.15% | 99% (active) | 99% (active) | -2.5%
COc1cc(/C=C\[N+](=O)[O-])ccc1O | 87% (active) | 99% (active) | 99.2% (active) | 53% | 100% (active) | 99.6% (active) | 34% | 99% (active) | 99.5% (active) | 21% | 100% (active) | 99% (active) | 77% (active) | 99% (active) | 99% (active) | 51% | 99% (active) | 99% (active)
CCC(=O)C(CCN1CCC(N2C(=O)C(CCC#N)c3ccccc32)CC1)(c1ccccc1)c1ccccc1 (configuration not stated) | -3% | -3% | -7.55% | -6% | -6% | -23.4% | 8% | -3% | 10.8% | -2% | 14% | 3.15% | -1% | -17% | 10.2% | -23% | 1% | 32.2%
ClCc1ccncc1 | 38% | 73% (active) | 54.9% | 26% | 46% | 47.2% | 55% | 69% | 69.4% | 38% | 57% | 51% | 31% | 73% (active) | 58% | 25% | 66% | 57.6%
[C-]#[O+].[C-]#[O+].[C-]#[O+].[C-]#[O+].[Mo].c1cnc2c(c1)ccc1cccnc12 | -2% | 0% | 81% (active) | -8% | -6% | 60.4% | -6% | -2% | 71.4% (active) | -5% | -17% | 39.6% | -1% | 6% | 79.1% (active) | -4% | -8% | 81.9% (active)
O=C1CCC(=O)N1SC(Cl)(Cl)Cl | 21% | 26% | 99.7% (active) | 20% | 4% | 99.7% (active) | 7% | 6% | 99.7% (active) | -11% | -13% | 99% (active) | -12% | 2% | 99.5% (active) | 2% | 18% | 99.5% (active)
CO/C1=C\C(C)=C\C(C)C(O)C(C)C/C(C)=C/C=C/C(OC)C(C(C)C(O)C(C)C2(O)CC(O)C(C)C(C(C)C)O2)OC1=O (configuration not stated) | 1% | 84% (active) | 85.2% (active) | -11% | 59% | 77.3% (active) | 8% | 85% (active) | 84.5% (active) | 9% | 78% (active) | 74.1% (active) | 5% | 88% (active) | 86.2% (active) | 0% | 88% (active) | 81.2% (active)
O=C(Nc1n[c]([Hg][Cl])[c]([Hg][Cl])s1)OCc1ccccc1 | 99% (active) | 98% (active) | 99% (active) | 99% (active) | 99% (active) | 99.5% (active) | 98% (active) | 99% (active) | 99.3% (active) | 34% | 99% (active) | 98.9% (active) | 100% (active) | 99% (active) | 99.2% (active) | 99% (active) | 98% (active) | 98.9% (active)
CN(C)CC1(N)C(=O)NC(=O)NC1=O | 3% | 10% | 75.7% (active) | 4% | 11% | 78% (active) | 4% | 8% | 47.3% | -1% | -1% | 43.6% | 0% | 8% | 95.2% (active) | -1% | 10% | 46.2%
O=C(N/N=C/c1cc(Br)cc(Br)c1[O-])c1ccccc1O.O=C(N/N=C/c1cc(Br)cc(Br)c1[O-])c1ccccc1O.[Zn+2] | 96% (active) | 98% (active) | 52.5% | 96% (active) | 96% (active) | 90.7% (active) | 97% (active) | 98% (active) | 85.5% (active) | 94% (active) | 96% (active) | 64.5% | 95% (active) | 96% (active) | 88.1% (active) | 95% (active) | 97% (active) | 83.5% (active)
O=S(=O)(CCBr)CCBr | 51% | 68% | 88.3% (active) | 43% | 56% | 84.2% (active) | 66% | 89% (active) | 88.4% (active) | 92% (active) | 93% (active) | 41.9% | 80% (active) | 94% (active) | 83.2% (active) | 33% | 57% | 85.2% (active)
C[CH2][Pb]([CH2]C)([CH2]C)[O]C(=O)COc1ccc(Cl)cc1Cl | 29% | 84% (active) | 91.5% (active) | 14% | 89% (active) | 95.1% (active) | 3% | 94% (active) | 95% (active) | 2% | 91% (active) | 85.7% (active) | -4% | 95% (active) | 95.6% (active) | 29% | 96% (active) | 97% (active)
